Gal4-VP16 FLuc: VP16 counterscreen qHTS for inhibitors of ROR gamma transcriptional activity | Drosophila S2 Gal4-VP16 UAS-luciferase, luminescence, 20 h | Potency, µM (series often up to 53.6 µM), for the others: at the highest dose activity, negative = inhibition, actives largely listed as inhibitors | hit rate 3.5% among 310,000 | AID 2546, 2010;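 also: Gal4-VP16 expression switched on by copper sulfate through the metallothionein promoter; % is scaled to controls: 0 for no effect and ±100 for the full control effect; nearly all actives have a fitted effect of over 50% in size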
Sfp inh: qHTS Assay for Inhibitors of Bacillus subtilis Sfp phosphopantetheinyl transferase (PPTase); Biochemical Sfp PPTase activity, qHTS; AID 1490, 2009; Potency, µM, without a hit: largest response in the series, negative = inhibition, usual class: inhibitors; 4'-phosphopantetheinyl transferase ffp (Bacillus subtilis), Q9F4F7; hit rate 3.5% among 310,000;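 also: the enzyme is Sfp with the accession as filed and its product quenches rhodamine fluorescence; 0% = enzyme reaction without inhibitor and -100% = no enzyme wells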
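After 15 min at room temperature with compound, 15 nM Sfp received 5 uM rhodamine-CoA plus 12.5 uM BHQ-2-ybbR (50 mM Hepes pH 7.6, 10 mM MgCl2). Rate came from the fluorescence difference over 30 min, ex 525/em 598 nm.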
PINK1 expr mod: A Quantitative High throughput Screen to Identify Chemical Modulators of PINK1 Expression. PINK1 immunofluorescence, high-content cytometry, 24 h. Potency, µM (doses to about 76.6 µM), without a hit: at the top dose activation (PINK1 increase), hits mostly activators. hit rate 0.2% among 410,000. AID 624263, 2012; active = well fitted activation curve with a large enough effect; inconclusive = small, poorly fitted or top-dose-only effect; cell line not stated here; also: % of control where 0% means no effect; nearly all actives have a fitted effect of over 65% in size
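Cells are seeded, rested 12 hours, then given compound at five concentrations or DMSO for 24 hours. After fixation, blocking and antibody staining, PINK1 amount and mitochondrial localization are scored; CCCP serves as control.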
ClpP mod: qHTS Assay for Activators of ClpP | purified B. subtilis ClpP, FRET peptide cleavage, 20 min | Potency, µM (series often up to 57.5 µM), without a hit: top-dose activity change, negative = active | hit rate 1.9% among 340,000 | ATP-dependent Clp protease proteolytic subunit (Bacillus subtilis (strain 168)), P80244; active = well fitted falling curve with a large enough effect; inconclusive = small, poorly fitted or top-dose-only effect; inactive = no such curve, though single readings can be large or run the other way; also: the source files actives as falling curves though it sought activators and does not explain the sign; nearly all actives have a fitted effect of over 65% in size
Target sequence (P80244 whole entry, looked up): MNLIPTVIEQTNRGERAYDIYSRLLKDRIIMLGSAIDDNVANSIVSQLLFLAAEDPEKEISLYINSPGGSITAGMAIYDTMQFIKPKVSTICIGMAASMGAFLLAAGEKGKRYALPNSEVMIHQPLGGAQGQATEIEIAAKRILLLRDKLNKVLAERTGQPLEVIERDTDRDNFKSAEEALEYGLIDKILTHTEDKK
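FRET quenching reversal measured ClpP activation: 10 microg/mL B. subtilis ClpP at pH 8 with the FRET-FV decapeptide, read at 430 nm after 320 nm excitation. The 20-min minus 0-min signal was scaled between DMSO/no-enzyme wells and ADEP (5.8 microM final).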
RORg inh: qHTS for inhibitors of ROR gamma transcriptional activity | Drosophila S2 Gal4-RORgamma UAS-luciferase reporter, 20 h | Potency, µM (highest dose often 53.6 µM), for the others: at the highest dose activity change, negative = inhibition, actives largely listed as inhibitors | hit rate 5.4% among 310,000 | AID 2551, 2010; also: % is scaled to controls: 0 for no effect and ±100 for the full control effect; nearly all actives have a fitted effect of over 60% in size
Target sequence (P51450 whole entry, looked up, the tested form may be a part): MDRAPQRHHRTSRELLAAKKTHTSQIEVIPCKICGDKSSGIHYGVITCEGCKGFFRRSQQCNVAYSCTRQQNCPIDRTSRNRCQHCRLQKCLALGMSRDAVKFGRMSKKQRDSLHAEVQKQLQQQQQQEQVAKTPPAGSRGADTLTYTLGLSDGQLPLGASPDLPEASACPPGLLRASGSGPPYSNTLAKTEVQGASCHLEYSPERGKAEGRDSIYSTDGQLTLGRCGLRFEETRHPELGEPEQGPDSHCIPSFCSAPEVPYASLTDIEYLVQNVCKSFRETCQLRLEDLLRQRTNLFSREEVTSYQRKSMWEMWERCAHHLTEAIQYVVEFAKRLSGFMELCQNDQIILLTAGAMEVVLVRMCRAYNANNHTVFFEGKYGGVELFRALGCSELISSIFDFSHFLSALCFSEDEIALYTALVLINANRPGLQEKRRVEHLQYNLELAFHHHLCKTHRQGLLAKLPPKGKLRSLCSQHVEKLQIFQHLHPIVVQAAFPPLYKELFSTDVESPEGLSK
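Compounds are pin-transferred onto Drosophila Schneider cells expressing a copper-inducible Gal4–ROR gamma transactivation domain fusion. After 1 hr, copper sulfate is added to 700 uM final; luciferase is read 20 hr later.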
Epigenetic derep: Quantitative High-Throughput Screen for Regulators of Epigenetic Control; AID 1865, 2009; Potency, µM (doses to about 53.9 µM), without a hit: at the highest dose GFP activation, hits mostly activators; hit rate 0.2% among 280,000; murine LDR cells, GFP reporter derepression, 30 h; also: % of control where 0% means no effect; nearly all actives have a fitted effect of over 60% in size
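GFP-positive cell count by laser-scanning cytometry (objects 20–120 um) after 30 h, 37 C compound exposure of murine LDR cells; reporter is CMV-GFP integrated at a silenced locus, inducible by HDAC or DNMT inhibitors.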
* marks the source's active call; other numbers are inactive results; ? = inconclusive; · = no result shown; [ ] = remark or other dose. A selection: hits, their analogues and other compounds. The true share with any hit is near 8.1%. Unless noted, calls follow the shape of the dose curve; as a rule, active = well fitted curve in the direction sought with a large enough effect; inconclusive = small, poorly fitted or top-dose-only effect, or another doubt; inactive = no such curve, though single readings can be large; an effect the other way counts as inactive or inconclusive. Potency is read from the fitted curve at half-maximal effect.

SMILES	Gal4-VP16 FLuc	Sfp inh	PINK1 expr mod	ClpP mod	RORg inh	Epigenetic derep
NC(=O)c1nsnc1-c1ccccc1O	11%	-8%	1%	1%	22µM*	1%
O=C(O)/C=C/C(=O)Nc1ccc(NC(=O)c2ccccc2)c(Cl)c1	-8%	56µM*	-1%	·	27%	0%
COc1ccc(-c2cc3c(=O)n(CC(=O)Nc4cc(F)ccc4F)ccn3n2)cc1OC	·	·	10%	25%	·	-1%
CN1/C(=C/C2CC(=O)NC2=O)C(C)(C)c2ccccc21 (centres undefined)	23%	-19%	13%[38.3 µM]	-2%	0%	0%
CCOc1ccccc1/C=N/Nc1nc2c(N)ncnc2n1[C@H]1O[C@@H](CO)[C@H](O)[C@@H]1O	-1%	56µM*	1%	-7%	-4%	-5%
CCN(Cc1nc2ccccc2c(=O)[nH]1)Cc1nc2ccsc2c(=O)[nH]1	1µM*	3%	-1%	0%	0.45µM*	12%
N#CCCN(C(=O)COC(=O)CCc1ccccc1)c1ccccc1	-9%	8%	4%	·	12%	·
COc1ccc(N/N=C(\C#N)C(N)=O)cc1	19%	1%	0%	·	15%	-1%
CC(C)C(C)C	-2%	·	·	·	3%	·
CN(c1ccccc1)S(=O)(=O)c1nnc(NC(=O)c2cccs2)s1	·	·	1%	-7%	·	?
CCOC(=O)C(Sc1cc(C)nc(N)n1)C(C)=O (centres undefined)	4%	56µM*	-1%	1%	-6%	-1%
COc1ccc(C=C2C(=O)OC(C)(C)OC2=O)cc1OC	0%	-12%	2%	-1%	29%	2%
Nc1nc2c(s1)CCc1ccccc1-2	4%	79µM*	2%	-17%	14%	·
Cc1ccc(C)c2c(C)ccnc12	·	·	·	5%	·	·
CCOC(=O)c1c(Oc2ccc(C(=O)OC)cc2)nnc(-c2ccccc2)c1-c1ccccc1	·	·	1%	-1%	·	-1%
NC(=S)C(c1ccccc1)c1ncc(C(F)(F)F)cc1Cl (centres undefined)	?	9%	-2%	-4%	6.3µM*	·
CCOC(=O)c1ccc(NC(=O)CCCn2nc(C)c3sc4ccccc4c3c2=O)cc1	·	·	1%	-3%	·	0%
CCOC(=O)C1CCN(C(=O)c2cccs2)CC1	-6%	8%	0%	-2%	5%	1%
O=C1CC(c2cccc(Oc3ccccc3)c2)NC(=O)N1 (centres undefined)	8%	-4%	2%	-1%	23%	-3%
O=C(CSc1nnnn1-c1cccnc1)Nc1ccccc1F	·	10%	-2%	28µM*	·	·
CC(=O)CCOC1CCCCO1 (centres undefined)	4%	-14%	·	·	9%	1%
CN1CCC2(CC1)N=C(c1ccc(F)cc1)C(=S)N2C(=O)c1ccccc1	?	50µM*	?	1%	?	0%
c1ccc(-c2nnc(-c3ccccn3)s2)nc1	5%	89µM*	1%	·	1.8µM*	2%
COc1ccc(Cl)cc1S(=O)(=O)n1c([N+](=O)[O-])cnc1C	-3%	71µM*	1%	0%	-11%	·
Cc1ccc(NC(=O)CCc2nc(-c3ccccc3F)no2)c(C)c1	·	·	3%	0%	·	0%
SMILES	Gal4-VP16 FLuc	Sfp inh	PINK1 expr mod	ClpP mod	RORg inh	Epigenetic derep
CCOC(=O)Cn1c(-c2ccc(Cl)nc2)nc2ccccc21	1%	0%	-3%[38.3 µM]	10µM*	-5%	0%
CC(=O)Nc1ccc(S(=O)(=O)Nc2nc3ccccc3nc2N2CCc3ccccc3C2)cc1	-4%	-10%	2%	-27%	15%	0%
CCN(CC)CCn1c(C)nc2ccccc21	0%	-5%	-4%	·	-27%	0%
Cc1ccccc1NC(=S)NC(C)CCc1ccccc1 (centres undefined)	3.5µM*	21%	0%	-1%	4.5µM*	-1%
CN(C(=S)NC(=O)Cc1ccccc1)c1ccccc1	?	18µM*	-1%	0%	10µM*	-2%
Cc1ccc(N2C(=O)CC(Sc3ncccn3)C2=O)cc1C (centres undefined)	?	16%	-1%	-1%	13µM*	·
CCC(C)Sc1cc(C(F)(F)F)c(C(=O)Nc2ccc(Cl)cc2)cn1 (centres undefined)	-1%	29%	18µM*	·	?	0%
Cn1c(=O)n(C)c2cc(NS(=O)(=O)c3ccc(F)cc3)c(NCc3ccccc3)cc21	·	·	1%	5%	·	2%
CCNC(=S)Nc1cc(OCC)c(NC(=O)c2cccs2)cc1OCC	?	3%	5%	1%	11µM*	1%
CCc1ccccc1NC(=O)CN(c1ccccc1OC)S(=O)(=O)c1ccc(C)cc1	·	·	0%	-3%	·	-1%
CCOC(=O)c1ccccc1NC(=O)N1CCCN(S(=O)(=O)c2ccc3c(ccn3CC)c2)CC1	·	·	6%	4%	·	-1%
CCc1ccc(NS(=O)(=O)c2ccc3oc(=O)c4ncn(CC)c4c3c2)cc1	·	·	2%	-2%	·	1%
COc1cc(C2C(C(=O)Nc3ccccc3C)=C(C)Nc3ncnn32)ccc1OCC(N)=O (centres undefined)	·	·	-5%	-9%	·	1%
O=C(Nc1ccccn1)c1ccc(Br)c(S(=O)(=O)N2CCCC2)c1	14%	0%	5%	0%	22%	·
Cc1cccc(Cl)c1NC(=S)NCCc1ccccn1	?	5%	1%	·	?	0%
CCOC(=O)C1=C(Cc2ccc(C)cc2)C(=O)c2ccccc2C1=O	?	7.9µM*	·	·	11µM*	?
COc1ccc(/C=N/n2c(-c3cc(C)[nH]n3)n[nH]c2=S)cc1	-15%	-28%	-4%	-18%	-36%	1%
CCOc1ccc(Nc2oc(-c3ccco3)nc2C#N)cc1	-4%	-3%	-1%	-27%	22%[10 µM]	-2%
CCC(=O)N1CCc2cc(Br)cc(S(=O)(=O)CCC(=O)Nc3ccc(C)c(C)c3)c21	·	·	2%	1%	·	2%
CCOCCN1CCN(c2c(CC)c(C)nc3cc(-c4cc(OC)cc(OC)c4)nn23)CC1	-15%	-4%	-1%	-29%	?	-1%
Cc1ccccc1Cc1c(C)nc2c(C(=O)NCc3ccc4c(c3)OCO4)cnn2c1C	-11%	-8%	12%[38.3 µM]	104%	-9%	-2%
CCCC(=O)Oc1c(Sc2ccc(C)cc2)c(C)nn1-c1ccccc1	·	·	0%	-3%	·	5%
